# Source: PubChem (National Center for Advancing Translational Sciences (NCATS))
# Rows were chosen to be rich in hits. Some 19% of all compounds tested hit in one or more screens of this group.
# ASM inhibitor – human S-ASM enzyme inhibition; P17405; placental ASM, HMU-PC fluorogenic substrate, 60 min; Potency, µM (series often up to 57.5 µM), for inactives: at the highest dose activity change, negative = inhibition, actives largely listed as inhibitors; hit rate 0.006% among 340,000; note: potency is the fitted concentration of half-maximal effect
# Target sequence (P17405 47-631 limits assumed): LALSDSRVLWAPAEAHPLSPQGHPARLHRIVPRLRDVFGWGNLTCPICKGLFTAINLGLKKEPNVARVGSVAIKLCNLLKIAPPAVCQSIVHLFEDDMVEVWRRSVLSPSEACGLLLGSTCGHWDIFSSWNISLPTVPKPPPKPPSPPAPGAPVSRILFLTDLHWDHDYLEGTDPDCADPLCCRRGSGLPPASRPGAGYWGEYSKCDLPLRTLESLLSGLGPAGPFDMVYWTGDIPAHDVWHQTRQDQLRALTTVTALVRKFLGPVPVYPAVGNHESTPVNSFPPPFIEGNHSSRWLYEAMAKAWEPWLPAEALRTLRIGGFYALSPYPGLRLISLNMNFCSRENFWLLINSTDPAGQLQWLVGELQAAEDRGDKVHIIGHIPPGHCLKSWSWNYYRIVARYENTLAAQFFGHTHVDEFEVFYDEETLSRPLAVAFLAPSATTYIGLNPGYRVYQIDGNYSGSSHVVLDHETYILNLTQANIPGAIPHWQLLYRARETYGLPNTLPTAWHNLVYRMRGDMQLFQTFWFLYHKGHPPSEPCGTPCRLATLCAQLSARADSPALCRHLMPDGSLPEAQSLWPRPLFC
#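 HMU-PC0 cleavage (9 uM final) by human placental ASM, 60 min at 37 °C following 10 min compound exposure at RT; stopped at pH 10, fluorescence Ex 386/Em 447 nm.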
# IL1B secr inh – inflammasome signaling inhibition, IL-1 beta readout | THP-1 LPS/ATP IL-1B secretion, AlphaLISA, 16 h; active compounds read low | activity change, % at 57.5 µM | hit rate 4.7% among 360,000 | AID 743279; in the data active = activity change below about -50%; inconclusive = mostly about -30% to -49%; note: % is set by controls: 0 for no effect and ±100 for the full control effect
#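 Secreted IL-1B measured by AlphaLISA bead assay after 16 h compound exposure of THP-1 cells; compounds (final up to 57.5 uM) added 1 h before LPS (250 ng/mL) and ATP (1.25 mM) stimulation; lower signal means less secretion.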
# TGFb SMAD3 inh – TGF-b pathway inhibition. HepG2 CAGA-GFP TGF-b/SMAD3 reporter, GFP fluorescence, 18 h; TGF-beta stimulated, 500 pg/mL final. Potency, µM (top dose mostly 46.1 µM), inactives show at the top dose activity, negative = inhibition, usual class: inhibitors. hit rate 1.2% among 410,000; note: potency is the fitted concentration of half-maximal effect; % is set by controls: 0 for no effect and ±100 for the full control effect; nearly all actives have a fitted effect of over 65% in size
#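 First, reporter cells (HEPG2 CAGA-GFP) rested 2 h at 37 degrees C. Next, compounds were pinned in and TGF-beta added to 500 pg/mL final. After 18 h, GFP was imaged per cell and summed per well.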
# HepG2 tox – HepG2 cytotoxicity, counter-screen for TGF-b inhibitors. HepG2 CAGA-GFP viability, ATP luminescence, 18 h. Potency, µM (top dose mostly 46.1 µM), for the others: top-dose activity change, negative = cytotoxicity, most hits filed as cytotoxic. hit rate 0.76% among 410,000. AID 588856; note: potency is the fitted concentration of half-maximal effect
#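 CellTiter-Glo luminescence gave cytotoxicity after 18 hours at 37 degrees C. The cells were HepG2 CAGA-GFP in 1% FBS DMEM, stimulated with 500 pg/mL TGF-beta after compound addition. %Activity was normalised to no-cell wells (complete cell-killing) and DMSO (no toxicity), and curves were fitted and classified.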
# TDP1 cell CPT – DT40-hTDP1 cell growth loss with CPT. chicken DT40 Tdp1-/-;hTDP1 cells + 20 nM CPT, ATP luminescence, 48 h. Potency, µM (top dose mostly 46.2 µM), inactives show top-dose activity change, negative = growth inhibition, usual class: inhibitors. hit rate 12% among 420,000. AID 686979; note: potency is the fitted concentration of half-maximal effect; % is set by controls: 0 for no effect and ±100 for the full control effect; nearly all actives have a fitted effect of over 55% in size
#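 Cell growth measured by CellTiter-Glo luminescence after a minimum 48 h, 37 C compound exposure with 20 nM CPT in Tdp1-knockout DT40 cells stably expressing hTDP1, seeded 400/well; qHTS titration format.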
# TDP1 cell noCPT – qHTS for Inhibitors of human tyrosyl-DNA phosphodiesterase 1 (TDP1): qHTS in cells in absence of CPT; AID 686978, 2013; Potency, µM (titrated, usually from 46.2 µM), without a hit: at the highest dose activity change, negative = growth inhibition, usual class: inhibitors; DT40 Tdp1-/- hTDP1 cells, no CPT, ATP luminescence, 48 h; hit rate 15% among 420,000; note: potency is the fitted concentration of half-maximal effect; % is set by controls: 0 for no effect and ±100 for the full control effect; nearly all actives have a fitted effect of over 55% in size
#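 Stably hTDP1-transfected Tdp1-null chicken DT40 cells were treated with library compounds minus camptothecin and grown for at least 48 hr at 37 °C, after which cellular ATP was quantified by luminescence.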
# * = called active by the depositor; i = inactive; ? = inconclusive; nt = no result shown; ! = not active in a repeat. Unless noted, calls come from the whole dose curve; as a rule, active = well fitted curve in the direction sought with a large enough effect; inconclusive = small, poorly fitted or top-dose-only effect, or another doubt; inactive = no such curve, though single readings can be large; an effect the other way counts as inactive or inconclusive.
SMILES,ASM inhibitor,IL1B secr inh,TGFb SMAD3 inh,HepG2 tox,TDP1 cell CPT,TDP1 cell noCPT
Cc1ccc(CSCc2ccc(C(=O)NCCc3ccc(Cl)cc3)o2)cc1,nt,nt,?,-24%,?,?
Cc1ccc(CNc2nccn(-c3cc(C)cc(C)c3)c2=O)cc1,nt,nt,-10%,-3%,?,?
CCOc1cccc(CC(=O)N2CCc3c([nH]c4ccccc34)C2c2ccccc2)c1OCC (stereo not given),nt,nt,?,-32%,?,?
Cc1ccc(NC(=O)c2sc3ccccc3c2Cl)cc1,nt,nt,-9%,-13%,-23%,-3%
O=C(CSc1ccccc1)NCc1ccc2c(c1)CCN2C(=O)c1ccccc1,nt,nt,3%,2%,6%,-19%
O=C1CC(C(=O)O)(c2ccccc2)c2cccc(F)c21 (stereo not given),6%,35,6%,-6%,7%,-4%
CN(C)c1ccc(/C=N/NC(=O)C(=O)/C=C2\NC3(CCCC3)Cc3ccccc32)cc1,-30%,-14,11%,15%,26µM*,21µM*
O=C1/C(=C/c2cccnc2)SC(=S)N1Cc1ccco1,-11%,-97*,-40%,-2%,23µM*,21µM*
O=Cc1ccccc1-n1cccn1,5%,0,-7%,-5%,17%,9%
Cc1ccccc1CN1CCC(n2nccc2NC(=O)CCOc2ccccc2)CC1,-1%,0,-1%,-8%,?,-20%
Cc1[nH]c2ccccc2c1C(=O)CCl,1%,-107*,?,-5%,2.6µM*,3.7µM*
Cc1nc2nc(C)n(CCN3CCOCC3)c(=O)c2c(-c2cccc([N+](=O)[O-])c2)c1C(=O)CCCCCCCCCCN1CCC(c2ccccc2)(c2ccccc2)CC1,?,-99*,7.1µM*,11µM*,?,?
Cc1ccc(C(=O)Nc2nc(-c3ccccn3)cs2)o1,1%,165,?,2%,5.8µM*,3.7µM*
Cc1cccc(N2CCN(C(=O)CS(=O)(=O)c3cccc4nsnc34)CC2C)c1 (stereo not given),nt,nt,-9%,-14%,?,?
O=C(NCc1cc2ccccc2[nH]1)c1ccccc1F,4%,-64*,1%,-33%,-19%,-5%
Cc1cccc(-c2nc3scc(CCNC(=O)c4ccc(Br)o4)n3n2)c1,nt,nt,-2%,-25%,?,?
O=C(c1c[nH]c2ccccc12)C(Cl)c1ccccc1 (stereo not given),0%,-73*,?,-1%,23µM*,21µM*
CC(C)Nc1nc(Nc2ccc(Cl)cc2F)c2sccc2n1,nt,-1,?,-31%,21µM*,21µM*
O=[N+]([O-])c1cncn1CCN1CCOCC1,2%,4,2%,-1%,-15%,?
COc1ccc(COc2cc(-c3cccc(OC)c3)nc3ccc(NC(=O)C(C)C)cc23)cc1,-12%,61,-13%,13%,4.6µM*,4.6µM*
CCN(CC)C(=O)CC(c1ccc(N(C)C)cc1)c1c(OC)cc(OC)c2ccc(=O)oc12 (stereo not given),-21%,-11,2%,3%,?,-24%
Nc1ccn([C@@H]2O[C@H](C(=O)Nc3cc(C(F)(F)F)cc(C(F)(F)F)c3)[C@@H](O)[C@H]2O)c(=O)n1,nt,44,-4%,-20%,-9%,-21%
C[C@H]1COc2c(N3CCN(C)CC3)c(F)cc3c(=O)c(C(=O)O)cn1c23,7%,-9,14%,-2%,?,9.2µM*
CCOc1ccccc1NC(=O)CSc1ccc(-c2sc(C)nc2C)nn1,-1%,i,-19%,-2%,21µM*,16µM*
COc1ccc(-c2cc(-c3ccccc3)nc(N3CCCC3)n2)cc1OC,480%,-10,-1%,-27%,-7%,-19%
SMILES,ASM inhibitor,IL1B secr inh,TGFb SMAD3 inh,HepG2 tox,TDP1 cell CPT,TDP1 cell noCPT
CC(=O)N1CCC2(CC1)CCN(c1cccc(-c3ccccc3)c1)CC2,nt,nt,nt,nt,?,21µM*
COc1cc(CN2CCN(Cc3cn(C)c4ccccc34)CC2CCO)cc(OC)c1 (stereo not given),0%,?,12%,-43%,?,?
COC(=O)C[C@@H]1C[C@@H]2c3cc(NS(=O)(=O)c4ccc(F)cc4)ccc3O[C@@H]2[C@@H](CO)O1,nt,8,6%,9%,-27%,?
COCCNC(=O)COC(=O)/C=C/c1c(C)nn(Cc2ccc(Cl)cc2Cl)c1Cl,-10%,1,?,-41%,15µM*,16µM*
O=C(N/N=C/c1c(F)cccc1Cl)c1ccc(Cn2cc(Br)cn2)o1,-3%,?,-16%,-19%,-9%,-8%
O=C(CC1(O)C(=O)N(CCc2ccccc2)c2ccccc21)c1ccccn1 (stereo not given),-2%,-10,1%,0%,2.6µM*,5.2µM*
COc1ccc2nc(Nc3nc4cc5c(cc4s3)OCO5)sc2c1,95%,38,-16%,-28%,?,7.3µM*
Cc1nn(-c2ccccc2Cl)c(Cl)c1/C=N/Nc1nc2ccccc2s1,1%,12,0%,10%,?,12µM*
O=[N+]([O-])c1ccc(CSc2ccc(S(=O)(=O)N3CCCC3)cn2)cc1,-2%,0,?,4%,?,23µM*
COc1cc(CNC2CCCCCCC2)cc(Cl)c1OCC(N)=O,3%,0,8%,-20%,-13%,-13%
Cc1ccccc1NC(=O)Cc1nnc(SCC(=O)N2CCOCC2)n1C,-1%,9,10%,18%,10%,-6%
O=[N+]([O-])c1nn(-c2ccc3c(c2)OCCO3)n(O)c1=NCc1ccc(F)cc1,-13%,-76*,?,-11%,?,?
CC(C)NC(=O)Nc1cccc2c1O[C@H](CN(C)S(C)(=O)=O)[C@@H](C)CN([C@H](C)CO)C2=O,3%,20,4%,2%,10%,2%
Cn1c(=O)n(CCCOc2ccc(Cl)cc2)c2ccccc21,-2%,-14,29%,0%,15µM*,18µM*
S=C(NCCc1ccccc1)N1CCN(C(c2ccccc2)c2ccccc2)CC1,-2%,-2,-25%,5%,12µM*,16µM*
CC(C)[C@H]1COCCS(=O)(=O)N1Cc1ccccc1,-3%,13,-3%,-17%,?,10µM*!
Cc1cc(C(=O)OC(C(=O)Nc2cccc(C(F)(F)F)c2)c2ccccc2)c(C)o1 (stereo not given),-7%,0,?,0%,?,21µM*
C[C@@H]1CN([C@@H](C)CO)C(=O)CCCn2nncc2CO[C@H]1CN(C)Cc1ccccc1C(F)(F)F,nt,12,-11%,-55%,18µM*,?
Nc1c(C(=O)NCc2ccco2)c2nc3ccccc3nc2n1CCc1ccccc1F,i,-58*,?,-87%,16µM*,?
